In ChEMBL document CHEMBL4513216, “Probing the Open Global Health Chemical Diversity Library for Multistage-Active Starting Points for Next-Generation Antimalarials” (ACS Infect Dis, 2020) one finds INHIBITION data, which are given here for 54 compounds.

About 8,600 (12%) of roughly 69,000 compounds showed an effect of 50% or more. The list comes from a sample in which strong results are over-represented; it also holds similar structures and randomly drawn compounds.

For the assay, the system named is Plasmodium berghei. The experiment in a line: Screen against P. berghei liver stage (PbLuc), transformed with Luciferase, at 10uM. The class given is functional, HepG2. The conditions noted are these: tested at 10 uM.
For the compound `Cc1ccc(N2CCc3ncc(CNc4ccccn4)n3CC2)nn1`, the INHIBITION is recorded as 18.4%.
Turning to `CN(C)c1ccc(-c2cc(=O)n3c(n2)CCCCC3)cc1`, the INHIBITION is 35.1%.
Then `CC(C)COc1cncc(N2CCCN(CC(F)(F)F)CC2)n1`, with -1.04%.
`CN(C)CC(=O)N1CCC2(CC1)COCCN(c1ncccn1)C2`: the INHIBITION is listed as -13.2%.
For the compound `CC(C)(C)c1nnc(CN2CCN(CC(O)c3ccccc3)CC2)o1` (centres undefined), the INHIBITION came to 58.2%.
Consider `CN1CCCC(C(=O)N2CCC(Oc3ccc(C#N)cn3)CC2)C1` (centres undefined), for which the INHIBITION was 74.4%.
Regarding `O=C(C1CC1)N1CCC2(CC1)CNCc1ccccc12`, the INHIBITION was found to be 74.8%.
For the compound `CNC(=O)COc1ccc(CNCc2cc(F)ccc2F)cc1`, the INHIBITION is -4.12%.
`CN1CCCC(c2nccnc2-c2cccc(Cl)c2)C1` (centres undefined): the INHIBITION was found to be 11.575%.
With `COCC(=O)N1CCC(O)(CN2CCN(c3ccccc3)CC2)C1` (centres undefined), the INHIBITION was determined as 39.7%.
With `Cc1ccc(Cl)c(CN2CCC(c3nccn3C(C)C)CC2)c1F`, the INHIBITION is -7.71%.
Turning to `COc1ncccc1CN1CCC2[C@H]1CCN2CCN(C)C` (some centres undefined), the INHIBITION was -20.1%.
The same measure for `O=C(NCCc1c[nH]c2ccccc12)C1CCC(Cn2cnnn2)CC1` (centres undefined): -65.9%; for `COCCCNC(=O)c1cc(OC)c2ccoc2c1`: -25.7%.
Take `CC(NC(=O)CNS(C)(=O)=O)c1ccccc1Oc1ccccc1` (centres undefined): the INHIBITION is 37.1%.
Turning to `Cc1cc(NC(=O)CCNC(C)(C)c2nc(C)c(C)s2)no1`, the INHIBITION turned out to be 53.8%.
For the compound `CSCCN1CCC(NC(=O)c2cccc(C3CCCNC3)c2)CC1` (centres undefined), the INHIBITION was found to be 50.8%.
For `COCC1c2c(cnn2C)CCN1Cc1ccc(F)cc1` (centres undefined), the INHIBITION was 21.6%.
The same measure for `c1cnnc(N[C@@H]2CC[C@@H]3CN(Cc4ccc5cc[nH]c5c4)C[C@@H]32)c1`: -4.68%.
Consider `COc1ccc(CN2CCn3cc(CN4CCCCC4)nc3C2)cc1`, for which the INHIBITION worked out at 0.79%.
As for `CS(=O)(=O)NC(=O)c1ccn(-c2cccc(Br)c2)n1`, the INHIBITION was 16.3%.
For the compound `NCC(=O)N1CCC(c2cccc(Oc3ccccc3)n2)CC1`, the INHIBITION worked out at 75.9%.
As for `Cc1nnc(N2CC[C@H]3C[C@@H](C(=O)N4CCCC4)O[C@H]3C2)s1`, the INHIBITION was -0.388%.
For `Cc1noc(C)c1CN(C)C(=O)Nc1cnn(CC2CCCO2)c1` (centres undefined), the INHIBITION was 18.4%.
The same measure for `CN(Cc1cn2c(n1)CN(C(=O)C1CCOCC1)CC2)Cc1ccco1`: -8.94%; for `O=C(c1cncc(NCC2COc3ccccc3C2)n1)N1CCOCC1` (centres undefined): 3.13%; for `O=S(=O)(Cc1ccc(F)c(Cl)c1)NCCOc1cccnc1`: -11.4%.
As for `COCCCNc1ncnc2c1CCN(C(=O)CC1C=CCC1)CC2` (centres undefined), the INHIBITION is 48.2%.
The same measure for `CC(C)N1CCC(Cc2cncc(-c3cc(F)ccc3C(=O)O)n2)C1` (centres undefined): 35.2%.
With `CC(C)(C)c1cc(NC(=O)C2COCCO2)n(-c2ccccn2)n1` (centres undefined), the INHIBITION is reported as 30.7%.
For `CNC(=O)[C@@]12CCO[C@@H]1CCN(S(=O)(=O)c1cccnc1)C2`, the INHIBITION was found to be 23.9%.
For `N#Cc1ccc(N2CCN(C(=O)c3cc(C4CC4)[nH]n3)CC2)c(F)c1`, the INHIBITION is recorded as 80.8%.
In the case of `Cc1sc(-c2ccco2)nc1C(=O)N1CCCC1Cn1cccn1` (centres undefined), the INHIBITION stood at 34.7%.
In the case of `Cn1cc(C(=O)Nc2cccc(Oc3ccncc3)c2)ccc1=O`, the INHIBITION came to 51.5%.
Consider `COCC1CC2(CCN(c3cccc(C)n3)CC2)CN1c1ncccn1` (centres undefined), for which the INHIBITION is listed as 46.6%.
As to `CC1CCCN(c2ncc(-c3ccccc3F)c(-c3nccn3C)n2)C1` (centres undefined), the INHIBITION was found to be 75.45%.
For the compound `CCOc1cc(C(=O)n2cccn2)cc(OCC)c1OCC`, the INHIBITION is on record as -30.6%.
With `O=C(c1ccco1)N1CC(S(=O)(=O)c2ccc(Cl)cc2)C1`, the INHIBITION is recorded as 50.5%.
Take `Cc1cnc(N)nc1N1CCN(CCCO)CC1`: the INHIBITION was 42.1%.
For the compound `N#Cc1ccccc1N1CCCN(C(=O)NCc2cc[nH]n2)CC1`, the INHIBITION is given as 10%.
The same measure for `CCc1cccc2c(CC(=O)N(C)CCN(C)C)c(C)[nH]c12`: 47.9%.
As to `c1cncc(COCc2nnc3n2CCN(Cc2ccoc2)C3)c1`, the INHIBITION was found to be 35.1%.
Turning to `CCOCCCNC(=O)CCCC(=O)n1nc(C)c2ccccc21`, the INHIBITION is on record as 32.2%.
Turning to `O=S(=O)(c1ccc(-c2cnco2)cc1)N1CCC2(CCCNC2)C1` (centres undefined), the INHIBITION stood at 35.7%.
For the compound `CC(=O)NCCNC(=O)CN1CCCCC1Cn1cncn1` (centres undefined), the INHIBITION is on record as -15.5%.
Take `COCCN1CCC(c2nc3c([nH]2)CCCNC3=O)CC1`: the INHIBITION worked out at 44%.
With `CC(=O)c1cccc(OCCCC(=O)N(C)CCc2ccncc2)c1`, the INHIBITION is on record as -8.19%.
For the compound `CCCN1CCC(c2nc3ccc(-c4cccc(OC)c4)cn3n2)CC1`, the INHIBITION worked out at 82.9%.
The same measure for `Cc1ccc(C(=O)N2C[C@@H](OCc3cccnc3)[C@H]3OCCC[C@H]32)o1`: 10.6%; for `COC(=O)c1cc(OCC2CCC2)cc(C(=O)NC2CCC(O)CC2)c1` (centres undefined): 7.12%.
Then `O=C(C1CCCCN1Cc1nccn1CC(F)(F)F)N1CCCC1` (centres undefined), with 58.9%; and `c1ccc(CN2CCCC2)c(CNc2cncc3nnnn23)c1`, with -14.3%.
For the compound `Cn1cc(CNCC2(O)CCCN(Cc3ccc(F)c(F)c3)C2=O)cn1` (centres undefined), the INHIBITION is -34%.
Then `Cc1cnc(N2CCCn3c(nnc3CN(C)C(C)C)C2)nc1`, with -19.2%.
